Screens deposited in PubChem BioAssay by Columbia University Molecular Screening Center.
Insulin prom inh: TRM-6 insulin promoter activity inhibition. TRM-6 cells (human fetal islet line), insulin promoter-eGFP reporter, imaging; reporter expression induced with tamoxifen. AID 1273. 130,000 tested, 0.9% active. inhibition, % at 2 µM;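 active = inhibition above the mean plus 3 SD, with well images judged a real hit on visual review, cut at about 60% in these data, passing the limit was not always enough; inconclusive = inhibition over the cutoff but images rejected on review; inactive = inhibition not above the cutoff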
IL1B cytotox: HUVEC cytotoxicity counter-screen, IL-1B stimulated; cell count reduction, % at 2 µM; 94,000 tested, 0.41% active; HUVEC cell count loss, Hoechst imaging; AID 845;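 active = cell count reduction more than 3 SD above the screen-wide mean, cut at about 70% in these data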;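 note: normalized per plate to untreated control cells as the no-loss baseline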
IL1B NFkB inh: blocks IL-1B driven NFkB nuclear translocation in HUVEC cells; HUVEC IL-1B NFkB p65 nuclear translocation imaging; inhibition, % at 2 µM; 94,000 tested, 0.43% active;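 active = inhibition above about 30% together with a positive call from visual inspection of the well image, limit read from the data; inconclusive = inhibition above a set limit but visual check negative; inactive = inhibition not above a set limit, visual check negative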;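 note: nuclear over cytoplasmic p65 intensity ratio measured by imaging; 0% = IL-1B stimulated DMSO wells and 100% = unstimulated DMSO wells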
IL1B NFkB pot: enhances IL-1B driven NFkB nuclear translocation; HUVEC IL-1B NFkB p65 nuclear translocation imaging; activation, % at 2 µM; 94,000 tested, 0.3% active; AID 819;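 active = activation above 40%, about the mean plus 3 SD, also judged a hit on visual image review; inconclusive = activation above 40% but not a hit on visual review; inactive = activation not above 40% and no visual hit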;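 note: percent activation is computed from the nuclear over cytoplasmic p65 intensity ratio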
* hit, by the source's call; i = inactive; ? = inconclusive; nt = not tested or not shown. Rows were chosen to be rich in hits. Some 1.3% of all compounds tested hit in one or more screens of this group.

SMILES	Insulin prom inh	IL1B cytotox	IL1B NFkB inh	IL1B NFkB pot
CC1=C(C(N)=O)C(c2ccc(Cl)cc2Cl)n2ncnc2N1 (stereo unspecified)	33	63	96*	-96
CC1=CC(=O)C=C(C)C1=NOc1ccc([N+](=O)[O-])cc1	100*	nt	nt	nt
Cc1ccnc(N/C=C(/NC(=O)c2ccccc2)C(=O)NN)n1	38	nt	nt	nt
COC(=O)c1cc(-c2ccccc2)n[nH]1	29	3	7	-7
CC(C)(C)Cc1nnc(NS(=O)(=O)c2ccc(F)cc2)s1	3	-8	-98	98*
CC1CCC(NC(=O)c2ccc(NC(=O)c3ccc(=O)[nH]c3)cc2)CC1 (stereo unspecified)	22	nt	nt	nt
COc1ccc(NC(=O)COC(=O)c2ncc(Cl)c(Cl)c2Cl)c(OC)c1	0	nt	nt	nt
CC1(C)Cc2c(sc3c2C2=NCCN2C=N3)CS1	87*	18	-7	7
Cc1ccc(SCC2=NN(c3nc(C)cc(C)n3)C(=O)C2)cc1	67*	nt	nt	nt
CSc1ccccc1OC1CCN(Cc2ccccc2)CC1	-22	nt	nt	nt
CC(=O)Nc1ccc(S(=O)(=O)N(CCO)Cc2ccccc2)cc1	29	3	-29	29
O=C(O)c1cn(-c2ccccc2)c(=O)c2ccccc12	70*	2	0	0
O=Cc1cc2ccccc2nc1SCc1ccc(Cl)c(Cl)c1	9	65	34*	-34
Cc1nn(-c2ncc(C(F)(F)F)cc2Cl)c(=O)n1-c1cccc(Cl)c1	21	-2	8	-8
Cc1ccc(NC(=O)COC(=O)C2(c3ccc(Cl)cc3)CCCC2)cc1	-10	nt	nt	nt
CC(C)CC(c1nnnn1Cc1ccccc1)N1CCC(C(N)=O)CC1 (stereo unspecified)	-71	-2	-58	58*
Cc1cc(C)c(S(=O)(=O)/N=C2\C=CC(=O)C(Cl)=C2)c(C)c1	-52	23	31*	-31
O=C(COC(=O)c1cccc(F)c1)Nc1cccnc1Cl	50	nt	nt	nt
CCc1ccc2c(c1)/C(=C/C(=O)c1cccs1)C(=O)N2	-3	0	0	0
Oc1c(/C=N/c2ncn[nH]2)ccc2ccccc12	0	17	-47	47*
COc1ccc2cc3cc(C(=O)NCCN4CCN(c5ccccc5F)CC4)oc3nc2c1	22	-11	-45	45*
CCOC(=O)N1CCN(c2nc(C)c3c(n2)CC(C)CC3=O)CC1 (stereo unspecified)	nt	-4	-40	40*
O=C(c1ccc2c(=O)n3c(nc2c1)CCCCC3)N1CCN(C(c2ccccc2)c2ccccc2)CC1	-41	3	-1	1
Cn1ccc(C(=O)Nc2ccc(Br)cc2Br)n1	14	nt	nt	nt
Cc1nnc(NC(=O)CSc2nnc(Cc3ccccc3)n2-c2ccccc2)s1	i	-30	6	-6
SMILES	Insulin prom inh	IL1B cytotox	IL1B NFkB inh	IL1B NFkB pot
Cc1noc(C)c1S(=O)(=O)NCCN1CCN(c2ccccc2)CC1	34	10	31*	-31
O=S(=O)(Nc1nc2ccccc2nc1NCc1ccco1)c1ccccc1	-36	-21	-4	4
Cc1ccc(NC(=O)C2CCN(c3cnccn3)CC2)cc1C	27	nt	nt	nt
COc1ccccc1C(=O)Nc1ccc2c(c1)OCCO2	9	-13	-6	6
Cc1ccc(S(=O)(=O)Cn2nnnc2C(C)N2CCN(C(=O)c3ccco3)CC2)cc1 (stereo unspecified)	-62	14	-2	1
COc1ccc(S(=O)(=O)N(C)CC(=O)Nc2ccc3c(c2)OCO3)cc1OC	-78	81*	7	-7
O=C(CCSc1nc(-c2ccco2)cc(C(F)(F)F)n1)NCc1cccs1	-88	-40	-47	47*
Cc1cccc(C(=O)Nc2nccs2)c1[N+](=O)[O-]	4	nt	nt	nt
COc1cc(NC(=S)NCCN2CCOCC2)cc(OC)c1	64*	nt	nt	nt
Cc1cccc(-n2c3nc(=O)[nH]c(=O)c-3cc3c(C)nn(-c4ccccc4)c32)c1	62*	nt	nt	nt
N#Cc1ccsc1NC(=O)COc1ccc(-c2nnco2)cc1	65*	nt	nt	nt
Cn1c(=O)cc(N)n(Cc2ccccc2)c1=O	-23	nt	nt	nt
CC1(C(=O)Oc2ccccc2)Cc2ccccc2C(=O)O1 (stereo unspecified)	7	nt	nt	nt
COc1ccccc1Cn1c(=O)c2ccccc2n2c(Sc3ncnc4sccc34)nnc12	79*	-17	-43	?
CSc1nc(-c2ccc(Cl)cc2)nn1C(=O)c1ccco1	83*	-14	-9	9
COc1ccc(NC(=O)COC(=O)C2CC3C=CC2C3)cc1 (stereo unspecified)	79*	nt	nt	nt
C=CCc1cccc2cc(C(=O)OCC(=O)c3ccccc3)c(=O)oc12	-186	86*	-10	10
Cn1c(Cn2nnc3ccccc32)nnc1SCC(N)=O	nt	-7	9	-9
Cc1snc(S(=O)(=O)/C(C#N)=N/Nc2ccc(C(F)(F)F)cc2)c1C#N	71*	-42	-7	7
CN(C(=O)COc1ccccc1C(=O)NCCOc1ccccc1)c1ccccc1	-38	nt	nt	nt
CCOc1cc(CO)c(Br)cc1OCC(=O)O	-50	-45	-21	21
Cc1c(N2C(=O)c3cccc4cccc(c34)C2=O)c(=O)n(-c2ccccc2)n1C	69*	-31	-13	13
CCOc1ccc(Br)cc1S(=O)(=O)Nc1cccc(S(=O)(=O)N(C)c2ccccc2)c1	-59	nt	nt	nt
COc1cc(NC(=O)[C@@H](NC(=O)c2ccco2)C(C)C)c(OC)cc1NC(=O)c1ccccc1	-13	nt	nt	nt
COc1cc(NC(=O)Cn2nc(C(F)(F)F)c3c2CCCC3)cc(OC)c1OC	64	71*	-16	16
SMILES	Insulin prom inh	IL1B cytotox	IL1B NFkB inh	IL1B NFkB pot
CC[C@@H](C)[C@H](NC(=O)OC(C)(C)C)c1nnc(S(=O)(=O)Cc2cc(C)ccc2C)o1	72*	3	4	-4
COc1ccc(Cl)cc1NC(=O)CN1CCC(n2nnc3cc(F)ccc32)CC1	37	92*	100*	-100
O=C(Cn1nnc2ccccc21)N/N=C\C=C\c1ccccc1	-14	88*	-6	6
COCCCNC(=O)c1c(NC(=O)C2COc3ccccc3O2)sc2c1CCCC2 (stereo unspecified)	87*	nt	nt	nt
CN(CCc1ccccn1)C(=O)Nc1ccc(F)cc1	-13	1	-29	29
Cc1cc(/C=C(\C#N)c2nc3ccccc3[nH]2)c(C)n1C	20	nt	nt	nt
CCN(CC)c1ccc2cc(C=O)c(=O)oc2c1	nt	-7	-72	72*
CC(C)Sc1nc2c(c(=O)[nH]c(=O)n2C)n1C	69	29	-1	1
COc1ccc2cc(CN(CCc3ccccc3)Cc3nnnn3Cc3ccco3)c(=O)[nH]c2c1	nt	0	nt	168*
CCCCCC(=O)N/N=C/c1ccc([N+](=O)[O-])o1	-6	93*	-25	25
O=C(CN1CCC(n2nnc3cc(F)ccc32)CC1)Nc1ccc2c(c1)CCC2	-50	-3	1	-1
CC(C)CCNC(=O)C(c1ccco1)N(CC1CCCO1)C(=O)Cn1nnc2ccccc21 (stereo unspecified)	-58	-7	-19	19
COc1ccc2c3c(cccc13)NN=C2C	79*	29	30*	-30
N#C/C(=C/c1cccs1)c1nc2ccccc2[nH]1	75*	nt	nt	nt
Cc1ccc(NC(=S)NCC2CCCO2)cc1 (stereo unspecified)	-3	-1	-11	11
COc1ccc(CN(C)CC(=O)Nc2cc(OC)c([N+](=O)[O-])cc2C)c(OC)c1	71*	nt	nt	nt
O=C(c1cc2ccccc2oc1=O)N(Cc1cccs1)Cc1ccccc1Cl	-20	94*	-3	3
